Reference: PubChem BioAssay (NCI)
Compounds without any hit were thinned out: in the full panel of roughly 83,000, 20% have a hit.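 Values shown are percent growth following 48 h exposure of cells in 96-well plates to a single concentration of compound; below 10 was considered active.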 Unmarked numbers belong to inactive results. The source made the active and inactive calls.

Tested on: HOP-62 NSCLC
Assay: NCI-60 one-dose screen, 48 h (100 = growth as untreated, 0 = no growth, -100 = all killed)
Details: 10 µM unless noted

| SMILES | growth |
| --- | --- |
| Cc1c(O)cc(-c2cnc(N/N=C/c3ccccc3)s2)c(O)c1C | 107% |
| CCCCO[C@@H]1C=C2[C@H]3CC(C)(C)C(=O)C[C@]3(C(=O)O[C@@H]3O[C@H](CO[C@@H]4O[C@H](CO)[C@@H](OC5OC(C)C(O)C(O)C5O)[C@H](O)[C@H]4O)[C@@H](O)[C@H](O)[C@H]3O)CC[C@@]2(C)[C@]2(C)CC[C@H]3C(C)(C)C(=O)CC[C@]3(C)[C@@H]12 (stereo partly drawn) | 76.1% |
| O=CN1N=C(c2cccc(Nc3ccnc4cc(Cl)ccc34)c2)CC1c1ccc(Cl)cc1 (stereo not drawn) | 24.2% |
| CCCCCCCCn1ccc2cc(NC(=O)CN3CCN(c4cc(C)nc(Cl)n4)CC3)ccc21 | 119% |
| O=C1Nc2ccccc2/C1=N/N1C(=O)CN(CCCl)C1=O | 97.5% |
| CCOc1ccc(/C=C/C(=O)c2cccc(OCCCOc3cccc(C(=O)/C=C/c4ccc(OCC)cc4)c3)c2)cc1 | 107% |
| C=C1C(=O)O[C@H]2[C@H]1CC/C(COC(=O)NCc1ccc(Cn3c(=O)sn(-c4ccc(I)cc4)c3=O)cc1)=C\CC[C@@]1(C)O[C@@H]21 | 97.8% |
| O=C1/C(=C/c2c[nH]c(=O)[nH]c2=O)SC(=S)N1Cc1ccccc1 | 101% |
| Nc1nc(N(Cc2ccccc2)c2ccccc2)c2cn[nH]c2n1 | 70% |
| CC(C)NS(=O)(=O)/N=C1\NC(=O)NC1=C(Cl)Cl | 101% |
| COc1cc2c(cc1OCCCN1CCN(C(=S)SCCC(C#N)(c3ccccc3)c3ccccc3)CC1)N=C[C@@H]1CCCN1C2=O | 1.76% (active) |
| O=c1cc(CP(=O)(O)O)c2cc(O)c(-c3ccccc3)cc2o1 | 103% |
| O=S(=O)(Nc1ccc2ccccc2c1)c1ccc(-c2cnc(C3CC3)o2)cc1 | 31.6% |
| N=C(N)c1ccc(OCCSCCOc2ccc(C(=N)N)cc2)cc1 | 72.5% |
| Fc1ccc(/C=C/[C@@H]2C[C@@H](F)CCO2)cc1 | 105% |
| COC(=O)[C@@]12CC=C(C)[C@]3(C[C@H](c4ccoc4)OC3=O)[C@H]1C=C[C@@H](O)[C@@]2(O)C(=O)OC | 91.3% |
| O=c1oc2c(cc1-c1ccccc1)c(=O)[nH]c1ccccc12 | 106% |
| COc1ccc(C/C(C)=C(\c2ccc(O)cc2)c2ccc(OCCN3CCCCC3)cc2)cc1 | 95.6% |
| CNC(=O)c1cc(Oc2ccc3c(c2)sc2nc(-c4ccc(NC(=O)[C@@H](NC(=O)OC)C(C)C)cc4)cn23)ccn1 | 82.5% |
| Nc1[nH]nc2nc(-c3ccccc3)n3c4ccccc4nc3c12 | 95.7% |
| N#Cc1ccccc1-c1ccc(CN2C(=O)S/C(=C\c3ccc(Br)cc3)C2=O)cc1 | 94.8% |
| C=C1CC[C@@H]2C(C)(C)[C@H](O)CC[C@@]2(C)[C@@H]1COc1ccc2ccc(=O)oc2c1 | 45.9% |
| COc1cc2ncnc(Nc3ccc(S(=O)(=O)Nc4nccs4)cc3)c2cc1OCCCN1CCCC1 | 103% |
| Cc1cc(O)c(=O)cc2c1C[C@H]1CC(C)(C)/C=C/C[C@]3(C)Oc4cc(=O)c(O)cc(C)c4C[C@H]3C[C@H](O)[C@@]1(C)O2 | 0.636% (active) |
| COc1ccc2[nH]cc(-c3nonc3-c3c[nH]c4ccc(Br)cc34)c2c1 | 33.8% |
| COc1cc2c(c(OC)c1OC)C(=O)CC(c1cccc(C(=O)Nc3ccccc3Br)c1)O2 (stereo not drawn) | 97.1% |
| NS(=O)(=O)c1ccc(C(=O)N=Nc2c(O)[nH]c3ccc(Cl)cc23)cc1 | 100% |
| CCCN(CCSSCCNc1nc(N(C)O)nc(N(C)O)n1)c1nc(N(C)O)nc(N(C)O)n1 | 24.5% |

Tested on: NCI-H460 lung
Assay: as above
Details: 10 µM unless noted

| SMILES | growth |
| --- | --- |
| CC/C(=C(\c1ccc(Cl)cc1)c1ccc(OCCN2CCCCC2)cc1)c1ccc(O)cc1 | -34.5% (active) |
| CCOC(=O)c1[nH]cc2c1CCc1sc(Nc3ccccn3)nc1-2 | 85.9% |
| COc1cc(-c2ccc(-c3ccc(C(=N)N)cc3)s2)cc(OC)c1OC | 37.1% |
| CN(C)c1ccc([C@@H](C(=O)Nc2cccc([N+](=O)[O-])c2)N(C(=O)c2cc3ccccc3[nH]2)c2cccc([N+](=O)[O-])c2)cc1 | 98.2% |
| Cc1cccc(NC(=O)N/C(N)=N/c2nc3ccccc3s2)c1 | 17.6% |
| CN(C)c1ccc(/C=N\NC(=O)c2ccc3nc(-c4ccc(Cl)cc4)[nH]c3c2)cc1 | 36.2% |
| C=C1SC(=Nc2ccccc2Cl)N(C(=O)c2sc3ccccc3c2Cl)C1(C)C | 15.1% |
| CC[C@@H](C(=O)[C@@H](C)[C@@H](O)[C@H](C)[C@@H]1O[C@@H]([C@@H](CC)C(=O)ONC(=O)c2ccccc2O)CC[C@@H]1C)C1O[C@]2(C=CC(=O)[C@]3(CC[C@@](C)([C@H]4CC[C@](O)(CC)[C@H](C)O4)O3)O2)[C@H](C)C[C@@H]1C (stereo partly drawn) | 33.5% |
| Cc1ccc(NC(=O)c2cc3ccccc3cc2O)c(C)c1 | 79.9% |
| CCN(CC)CCOc1ccc2c(-c3ccccc3)c(-c3ccc(OC)cc3)c(=O)oc2c1 | 57.4% |
| CCOC(=O)C1=C(CC(O)c2ccc(OC)cc2OC)NC(=O)NC1c1ccccc1 (stereo not drawn) | 113% |
| COc1nc(/C=C\Nc2ccc3c(c2)OCCOCCOCCOCCO3)nc(OC)n1 | 97.3% |
| Cc1c(O)cc(-c2cnc(N/N=C/c3ccccc3)s2)c(O)c1C | 102% |
| CCCCO[C@@H]1C=C2[C@H]3CC(C)(C)C(=O)C[C@]3(C(=O)O[C@@H]3O[C@H](CO[C@@H]4O[C@H](CO)[C@@H](OC5OC(C)C(O)C(O)C5O)[C@H](O)[C@H]4O)[C@@H](O)[C@H](O)[C@H]3O)CC[C@@]2(C)[C@]2(C)CC[C@H]3C(C)(C)C(=O)CC[C@]3(C)[C@@H]12 (stereo partly drawn) | 91.8% |
| O=CN1N=C(c2cccc(Nc3ccnc4cc(Cl)ccc34)c2)CC1c1ccc(Cl)cc1 (stereo not drawn) | 19.3% |
| CCCCCCCCn1ccc2cc(NC(=O)CN3CCN(c4cc(C)nc(Cl)n4)CC3)ccc21 | 91.8% |
| O=C1Nc2ccccc2/C1=N/N1C(=O)CN(CCCl)C1=O | 102% |
| CCOc1ccc(/C=C/C(=O)c2cccc(OCCCOc3cccc(C(=O)/C=C/c4ccc(OCC)cc4)c3)c2)cc1 | 65.4% |
| C=C1C(=O)O[C@H]2[C@H]1CC/C(COC(=O)NCc1ccc(Cn3c(=O)sn(-c4ccc(I)cc4)c3=O)cc1)=C\CC[C@@]1(C)O[C@@H]21 | 91.9% |
| O=C1/C(=C/c2c[nH]c(=O)[nH]c2=O)SC(=S)N1Cc1ccccc1 | 105% |

| SMILES | growth |
| --- | --- |
| Nc1nc(N(Cc2ccccc2)c2ccccc2)c2cn[nH]c2n1 | 75.8% |
| CC(C)NS(=O)(=O)/N=C1\NC(=O)NC1=C(Cl)Cl | 99.2% |
| COc1cc2c(cc1OCCCN1CCN(C(=S)SCCC(C#N)(c3ccccc3)c3ccccc3)CC1)N=C[C@@H]1CCCN1C2=O | -80.3% (active) |
| O=c1cc(CP(=O)(O)O)c2cc(O)c(-c3ccccc3)cc2o1 | 104% |
| O=S(=O)(Nc1ccc2ccccc2c1)c1ccc(-c2cnc(C3CC3)o2)cc1 | 15.2% |
| N=C(N)c1ccc(OCCSCCOc2ccc(C(=N)N)cc2)cc1 | 27.1% |
| Fc1ccc(/C=C/[C@@H]2C[C@@H](F)CCO2)cc1 | 99.7% |
| COC(=O)[C@@]12CC=C(C)[C@]3(C[C@H](c4ccoc4)OC3=O)[C@H]1C=C[C@@H](O)[C@@]2(O)C(=O)OC | 111% |
| O=c1oc2c(cc1-c1ccccc1)c(=O)[nH]c1ccccc12 | 105% |
| COc1ccc(C/C(C)=C(\c2ccc(O)cc2)c2ccc(OCCN3CCCCC3)cc2)cc1 | 72.6% |
| CNC(=O)c1cc(Oc2ccc3c(c2)sc2nc(-c4ccc(NC(=O)[C@@H](NC(=O)OC)C(C)C)cc4)cn23)ccn1 | 87.6% |
| Nc1[nH]nc2nc(-c3ccccc3)n3c4ccccc4nc3c12 | 93% |
| N#Cc1ccccc1-c1ccc(CN2C(=O)S/C(=C\c3ccc(Br)cc3)C2=O)cc1 | 106% |
| C=C1CC[C@@H]2C(C)(C)[C@H](O)CC[C@@]2(C)[C@@H]1COc1ccc2ccc(=O)oc2c1 | 90.5% |
| COc1cc2ncnc(Nc3ccc(S(=O)(=O)Nc4nccs4)cc3)c2cc1OCCCN1CCCC1 | 107% |
| Cc1cc(O)c(=O)cc2c1C[C@H]1CC(C)(C)/C=C/C[C@]3(C)Oc4cc(=O)c(O)cc(C)c4C[C@H]3C[C@H](O)[C@@]1(C)O2 | -6.53% (active) |
| COc1ccc2[nH]cc(-c3nonc3-c3c[nH]c4ccc(Br)cc34)c2c1 | 8.13% (active) |
| COc1cc2c(c(OC)c1OC)C(=O)CC(c1cccc(C(=O)Nc3ccccc3Br)c1)O2 (stereo not drawn) | 110% |
| NS(=O)(=O)c1ccc(C(=O)N=Nc2c(O)[nH]c3ccc(Cl)cc23)cc1 | 106% |
| CCCN(CCSSCCNc1nc(N(C)O)nc(N(C)O)n1)c1nc(N(C)O)nc(N(C)O)n1 | 28.4% |
